For 15 compounds, Potency and outcome results are on record in PubChem BioAssay (Tox21).

“And” between values parts separate entries of the source, which are not always exact repeats. Identical values can stand only once. More than one record can exist for a structure, and the calls need not agree. The source made the active and inactive calls. Unless noted, the call rests on the fitted dose curve; in most records, active means well fitted curve in the direction sought with a large enough effect in the repeat runs; inconclusive means weak or mixed curves; inactive means no such curve, though single readings can be large; an effect the other way counts as inactive or inconclusive.

A short description of test [1]: qHTS assay to test for compound auto fluorescence at 535 nm (green) in HEK293 cells (AID 720680).
Test [2] is described as follows: qHTS assay to test for compound auto fluorescence at 460 nm (blue) in HEK293 cell free culture (AID 720681). Further: potency means the concentration at half of the fitted maximal effect. In outline:
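Test compounds were pinned into cell-free culture medium (DMEM with 10% FBS) and fluorescence was read directly at Ex/Em 405/460 nm. Signals were expressed as fluorescence equivalents of triamterene, with DMSO vehicle as control.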

Test [3] in a line: qHTS assay to test for compound auto fluorescence at 535 nm (green) in HEK293 cell free culture (AID 720682). In outline: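 Compounds were pin-transferred into cell-free DMEM with 10% FBS, and green fluorescence was read at excitation 485 nm and emission 535 nm. Intensities were expressed as fluorescein-equivalent values.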
Test [4] can be described thus: qHTS assay to test for compound auto fluorescence at 590 nm (red) in HEK293 cell free culture (AID 720683). In outline:
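Tox21 10K library compounds were pinned into cell-free DMEM with 10% FBS and fluorescence was read at excitation 540 nm. Activity is expressed as Rose Bengal sodium equivalency.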

Test [5] can be described thus: qHTS assay to test for compound auto fluorescence at 590 nm (red) in HepG2 cell free culture (AID 720684). In outline: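 Readout: intrinsic compound fluorescence at 590 nm emission after 540 nm excitation, scaled to Rose Bengal sodium. Matrix was cell-free MEM with 10% FBS; DMSO vehicle wells served as control.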
Test [6] can be described thus: qHTS assay to test for compound auto fluorescence at 460 nm (blue) in HepG2 cell free culture (AID 720685). In outline: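 Cell-free plates of MEM plus 10% FBS received 23 nL compound or DMSO vehicle; blue-channel (405/460 nm) intensity scored against triamterene as reference fluorophore.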
A short description of test [7]: qHTS assay to test for compound auto fluorescence at 535 nm (green) in HepG2 cell free culture (AID 720686).
Test [8] concerns the target Glucocorticoid receptor (Homo sapiens) (UniProt P04150). As to the kind of experiment: qHTS assay to identify small molecule agonists of the glucocorticoid receptor (GR) signaling pathway (AID 720691; active means well fitted activation curve with a large enough effect in the signal ratio in the repeat runs, not every such curve was filed as active; inconclusive means weak or mixed curves, or effect the other way; inactive means no such curve, though single readings can be large or run the other way; the % refers to the signal ratio; further: potency means the concentration at half of the fitted maximal effect). A digest of the protocol:
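Cells: GR-bla HeLa, endogenous GR with stably integrated GRE-beta-lactamase reporter. Treatment 18 h, 37 C, compounds delivered in DMSO. Detection via LiveBLAzer B/G FRET substrate, 2 h RT, fluorescence intensity.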

The target is the same in test [9]. As to the kind of experiment: qHTS assay to identify small molecule antagonists of the glucocorticoid receptor (GR) signaling pathway (AID 720692; active means well fitted inhibition curve with a large enough effect in the signal ratio in the repeat runs, not every such curve was filed as active; inconclusive means weak or mixed curves, or effect the other way; inactive means no such curve, though single readings can be large or run the other way; the % refers to the signal ratio; further: potency means the concentration at half of the fitted maximal effect). A digest of the protocol: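 Quantitative HTS in antagonist format: HeLa cells expressing endogenous GR and a stably integrated GRE-bla reporter, stimulated with 5 nM dexamethasone (final) alongside test compounds for 18 h.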

The nature of test [10]: qHTS assay to identify small molecule antagonists of the glucocorticoid receptor (GR) signaling pathway - cell viability counter screen (AID 720693). Further: nearly all actives have a fitted effect of over 55% in size. Further: potency means the concentration at half of the fitted maximal effect.
Test [11] can be described thus: qHTS assay for identifying genotoxic compounds that show differential cytotoxicity against isogenic chicken DT40 cell lines with known DNA damage response pathways - Rad54/Ku70 mutant cell line (AID 743015). Further: nearly all actives have a fitted effect of over 60% in size. Further: potency means the concentration at half of the fitted maximal effect.
The nature of test [12]: qHTS assay to identify small molecule antagonists of the androgen receptor (AR) signaling pathway - cell viability counter screen (AID 743033; further: nearly all actives have a fitted effect of over 45% in size; further: potency means the concentration at half of the fitted maximal effect).
Test [13] deals with Androgen receptor (Homo sapiens) (UniProt P10275). In words: qHTS assay to identify small molecule antagonists of the androgen receptor (AR) signaling pathway (AID 743035; active means well fitted inhibition curve with a large enough effect in the signal ratio in the repeat runs, not every such curve was filed as active; inconclusive means weak or mixed curves, or effect the other way; inactive means no such curve, though single readings can be large or run the other way; the % refers to the signal ratio). In outline:
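Quantitative HTS of the Tox21 10K library used HEK293 AR-UAS-bla cells stimulated with R1881 alongside compound for 16 h at 37C, followed by beta-lactamase FRET detection (LiveBLAzer B/G, 2 h, RT).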

Test [14] shares this target. As to the kind of experiment: qHTS assay to identify small molecule agonists of the androgen receptor (AR) signaling pathway (AID 743036; active means well fitted activation curve with a large enough effect in the signal ratio in the repeat runs, with a control signal flat, not every such curve was filed as active; inconclusive means weak or mixed curves, or effect the other way; inactive means no such curve, though single readings can be large or run the other way; the % refers to the signal ratio). A digest of the protocol: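 Activation was read as beta-lactamase FRET signal from LiveBLAzer B/G substrate, added for 2 h at room temperature. Before that, GeneBLAzer AR-UAS-bla GripTite (HEK293) cells had 16 h compound exposure at 37C.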

The target is the same in test [15]. In words: qHTS assay to identify small molecule agonists of the androgen receptor (AR) signaling pathway using the MDA cell line (AID 743040; further: nearly all actives have a fitted effect of over 20% in size). In outline:
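Agonist activity is measured as luciferase luminescence in human MDA-kb2 cells whose MMTV reporter responds to both AR and GR. Compounds in DMSO incubate 16 h at 37C, 0% CO2, and ONE-Glo is read after 30 min.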

Test [16] can be described thus: qHTS assay to identify small molecule antagonists of the androgen receptor (AR) signaling pathway using the MDA cell line - cell viability counter screen (AID 743041; further: nearly all actives have a fitted effect of over 45% in size; further: potency means the concentration at half of the fitted maximal effect). In outline:
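qHTS viability read-out; MDA-kb2 AR-luc; R1881-stimulated; 16 h exposure at 37C, 0% CO2; CellTiter-Fluor, 30 min; fluorescence intensity.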

The target in test [17] is Androgen receptor (Homo sapiens) (UniProt P10275). As to the kind of experiment: qHTS assay to identify small molecule antagonists of the androgen receptor (AR) signaling pathway using the MDA cell line (AID 743042; further: nearly all actives have a fitted effect of over 55% in size). A digest of the protocol: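 MDA-kb2 cells (human breast carcinoma, stably carrying an MMTV-luciferase reporter responsive to AR and GR) were plated at 3,000 cells/well and preincubated 5 hr at 37C, then given compound plus R1881 agonist for 16 h. ONE-Glo luminescence was read.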
Chain of Androgen receptor (Homo sapiens) (P10275 whole entry, looked up): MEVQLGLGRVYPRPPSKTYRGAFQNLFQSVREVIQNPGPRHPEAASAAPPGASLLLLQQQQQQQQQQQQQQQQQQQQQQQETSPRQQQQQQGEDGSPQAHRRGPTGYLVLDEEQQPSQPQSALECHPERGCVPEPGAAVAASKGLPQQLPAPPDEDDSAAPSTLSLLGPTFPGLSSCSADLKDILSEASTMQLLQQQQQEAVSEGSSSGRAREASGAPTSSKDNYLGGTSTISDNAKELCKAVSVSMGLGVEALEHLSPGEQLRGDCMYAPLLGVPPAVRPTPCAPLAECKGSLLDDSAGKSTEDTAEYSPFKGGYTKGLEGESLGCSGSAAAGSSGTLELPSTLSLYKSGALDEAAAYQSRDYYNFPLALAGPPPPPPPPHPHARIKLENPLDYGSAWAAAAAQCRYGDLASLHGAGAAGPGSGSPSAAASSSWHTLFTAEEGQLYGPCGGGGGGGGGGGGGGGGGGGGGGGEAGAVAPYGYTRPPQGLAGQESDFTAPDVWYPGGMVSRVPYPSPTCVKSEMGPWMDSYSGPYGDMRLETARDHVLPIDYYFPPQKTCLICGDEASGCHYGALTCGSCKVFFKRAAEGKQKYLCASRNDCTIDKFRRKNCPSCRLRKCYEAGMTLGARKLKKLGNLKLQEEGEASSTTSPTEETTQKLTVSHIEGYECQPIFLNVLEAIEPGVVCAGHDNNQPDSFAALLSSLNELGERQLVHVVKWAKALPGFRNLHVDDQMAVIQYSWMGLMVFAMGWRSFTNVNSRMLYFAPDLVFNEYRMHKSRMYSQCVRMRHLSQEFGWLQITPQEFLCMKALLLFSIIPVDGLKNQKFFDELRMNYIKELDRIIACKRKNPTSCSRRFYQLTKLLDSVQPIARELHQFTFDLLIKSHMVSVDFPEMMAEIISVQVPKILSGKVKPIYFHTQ

Test [18] is described as follows: qHTS assay to test for compound auto fluorescence at 460 nm (blue) in HepG2 cells (AID 720687). In outline:
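Cells (2,000/well in MEM with 10% FBS) attached overnight at 37 C, then were exposed to compound or DMSO for 1 hr at 37 C, 5% CO2. Fluorescence read at Ex/Em 405/460 nm, expressed as triamterene-equivalent signal.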

Test [19] can be described thus: qHTS assay for identifying genotoxic compounds that show differential cytotoxicity against isogenic chicken DT40 cell lines with known DNA damage response pathways - wild type cell line (AID 743012). Further: nearly all actives have a fitted effect of over 60% in size. Further: potency means the concentration at half of the fitted maximal effect. A digest of the protocol:
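Luminescent ATP viability signal (CellTiter-Glo, 30 min RT) recorded after wild type DT40 cells were incubated with compounds for 40 h at 37 C/5% CO2.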

Test [20] in a line: qHTS assay for identifying genotoxic compounds that show differential cytotoxicity against isogenic chicken DT40 cell lines with known DNA damage response pathways - Rev3 mutant cell line (AID 743014). Further: nearly all actives have a fitted effect of over 55% in size. Further: potency means the concentration at half of the fitted maximal effect.

Chain of Glucocorticoid receptor (Homo sapiens) (P04150 whole entry, looked up): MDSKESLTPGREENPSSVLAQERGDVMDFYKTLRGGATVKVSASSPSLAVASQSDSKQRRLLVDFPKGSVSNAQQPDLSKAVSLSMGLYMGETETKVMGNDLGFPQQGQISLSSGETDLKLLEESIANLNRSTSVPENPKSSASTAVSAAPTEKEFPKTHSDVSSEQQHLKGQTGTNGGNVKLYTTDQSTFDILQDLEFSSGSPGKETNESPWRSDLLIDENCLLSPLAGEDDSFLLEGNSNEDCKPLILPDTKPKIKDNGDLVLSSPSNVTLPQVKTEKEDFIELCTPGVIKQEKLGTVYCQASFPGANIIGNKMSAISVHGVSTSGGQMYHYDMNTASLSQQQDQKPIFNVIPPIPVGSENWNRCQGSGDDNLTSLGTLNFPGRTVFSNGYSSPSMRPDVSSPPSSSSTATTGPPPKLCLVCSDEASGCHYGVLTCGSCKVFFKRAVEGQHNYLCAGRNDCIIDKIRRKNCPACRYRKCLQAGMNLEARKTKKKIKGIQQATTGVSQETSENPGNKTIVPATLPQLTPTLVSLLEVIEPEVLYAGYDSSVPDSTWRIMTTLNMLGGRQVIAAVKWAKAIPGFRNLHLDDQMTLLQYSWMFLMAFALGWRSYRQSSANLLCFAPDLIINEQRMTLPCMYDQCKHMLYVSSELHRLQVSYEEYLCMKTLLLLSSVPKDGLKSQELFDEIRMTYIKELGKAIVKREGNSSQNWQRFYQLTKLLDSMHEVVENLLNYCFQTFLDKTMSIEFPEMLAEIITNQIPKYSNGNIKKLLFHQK

On to `CCCCCCOC(=O)C(C)CC` (stereo unspecified), for which the Potency result in [1], in [2], in test [3], in [4], in test [5] and in test [6] was “inactive” in each case. For the same compound, the Potency result in [7], in [8], in test [9], in [10], in test [11] and in [12] was “inactive” each time. The Potency result in test [13], in test [14], in test [16] and in test [17] was “inactive” throughout. The result in test [15] was inactive.

For `Cc1cccc(C(=O)O)c1O`, the Potency entry in test [1], in [2], in test [3], in [5], in test [6] and in test [7] was “inactive” throughout. The Potency entry in test [18], in test [8], in test [19], in test [11], in [12] and in test [16] was “inactive” each time.

Regarding `CC(=O)[C@H]1CC[C@H]2[C@@H]3CCC4=CC(=O)CC[C@]4(C)[C@H]3CC[C@]12C`, the Potency entry in test [1], in test [2], in test [3], in test [4], in [5] and in test [6] was “inactive” each time. The Potency entry in test [7], in test [18] and in [16] was “inactive” throughout. In addition, the Potency in test [10] is 3.87 µM (active); in test [11], 9.44 µM (active) and 12.1 µM (active) and 12.2 µM (active); in test [12], “inactive and 43.6 µM (active)”.

For the compound `O=C1C(c2[nH]c3ccc(S(=O)(=O)O)cc3c2O)=Nc2ccc(S(=O)(=O)O)cc21`, the Potency entry in test [1], in test [2], in test [3], in test [5], in test [6] and in [7] was “inactive” each time. The Potency result in test [18], in test [10], in [19], in [20], in [12] and in test [16] was “inactive” in each case. For the same compound, the Potency entry in [11] is “inactive and 30.6 µM (active)”.

Regarding `Cc1cc(-n2nc3ccc(Cl)cc3n2)c(O)c(C(C)(C)C)c1`, the Potency result in test [1], in test [2], in [3], in [5], in test [6] and in test [7] was “inactive” in each case. Besides, the Potency entry in test [8], in test [9], in test [10], in test [19], in test [12] and in test [16] was “inactive” throughout.

For `CCc1ccc(Br)cc1`, the Potency entry in [1], in [2], in test [4], in test [5], in test [6] and in test [7] was “inactive” throughout. The Potency entry in [18], in [8], in test [9], in test [10], in [19] and in test [11] was “inactive” each time. Besides, the Potency entry in [12] and in test [16] was “inactive” each time.

Consider `Nc1ccc(Oc2ccc(Cl)cc2)cc1`, for which the Potency entry in test [1], in [2], in [3], in test [5], in [6] and in test [7] was “inactive” throughout. Further, the Potency entry in [10], in test [19] and in test [12] was “inactive” in each case. For the same compound, in [9], the Potency is 24 µM (active).

In the case of `CN(C)C(=O)COC(=O)Cc1ccc(OC(=O)c2ccc(N=C(N)N)cc2)cc1`, the Potency result in [1], in test [2], in [4], in test [5], in [6] and in test [7] was “inactive” each time. Besides, the Potency entry in test [18], in test [8], in test [9], in [10], in test [19] and in [20] was “inactive” throughout. The Potency result in test [11] and in [12] was “inactive” throughout.

Consider `O=c1oc2cc(O)ccc2c2oc3cc(O)ccc3c12`, for which the Potency result in test [1], in test [3], in test [5], in [7], in [8] and in test [10] was “inactive” throughout. The Potency entry in test [19], in test [20], in test [12] and in [16] was “inactive” throughout. The Potency in [2] is 5.01 µM (active).

As to `O=C(O)c1ccc2cc(C(=O)O)ccc2c1`, the Potency entry in [1], in test [2], in [4], in test [5], in [6] and in test [7] was “inactive” in each case. Moreover, the Potency result in test [18], in [8], in test [9], in [10], in test [20] and in [12] was “inactive” each time.

For the compound `COc1cccc2c1C(=O)c1c(O)c3c(c(O)c1C2=O)C[C@@](O)(C(C)=O)C[C@@H]3O[C@H]1C[C@H](N)[C@H](O)[C@H](C)O1`, the Potency entry in test [1], in [2], in test [3], in [5], in test [6] and in [7] was “inactive” each time. Besides, the Potency in [8] is 3.01 µM [inconclusive] (active) and 49.3 µM [inconclusive] (active); in [10] it was 7.56 µM (active) and 2.2 µM (active); in [19], 23.7 nM (active) and 21.8 nM (active); in test [20], 37.6 nM (active) and 12.3 nM (active); in [11], 10.6 nM (active) and 2.4 nM (active); in [12], 22 µM (active). Further, the Potency in test [16] is 54.8 µM (active).

On to `Nc1nc(-c2ccccc2)cs1`, for which the Potency entry in test [1], in test [2], in test [4], in [5], in test [6] and in [7] was “inactive” each time. Also, the Potency entry in test [18], in [8], in [10], in [19] and in test [12] was “inactive” in each case.

As to `CCCC(=O)OC(C)(C)Cc1ccccc1`, the Potency result in [1], in test [2], in test [4], in [5], in test [6] and in test [7] was “inactive” each time. The Potency result in test [18], in test [8], in test [9], in test [10], in test [19] and in [20] was “inactive” throughout. For the same compound, the Potency entry in [11], in test [12] and in test [16] was “inactive” in each case.

With `Cc1cccc2cccnc12`, the Potency result in test [1], in [2], in test [4], in test [5], in test [6] and in test [7] was “inactive” throughout. Also, the Potency entry in test [18], in test [20], in test [11], in test [12] and in test [16] was “inactive” in each case.

As for `Cc1nc(-c2ccc(Cl)cc2)oc1COC(C)(C)C(=O)O`, the Potency entry in [1], in test [2], in test [4], in [5], in [6] and in test [7] was “inactive” in each case. The Potency result in test [8], in test [9], in [10], in [19], in test [20] and in test [11] was “inactive” throughout. Besides, the Potency result in test [12] and in test [16] was “inactive” each time.
